Test results from PubChem BioAssay (NCI).
About 83,000 compounds went through this panel and 20% of them were active in at least one assay; those are over-represented in the sample as a whole.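 Compound tested at a single concentration for 48 hours in 96-well plates; a percent growth value below 10 was scored as active.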 Values without a mark were called inactive. Calls of active or inactive are those of the source.

Columns and labels:
Experiment in all cases: NCI-60 one-dose screen, 48 h (100 = growth as untreated, 0 = no growth, -100 = all killed)
Conditions in all cases: 10 µM
[1] = test system: RPMI-8226 leukemia
[2] = test system: OVCAR-8 ovarian
[3] = test system: OVCAR-5 ovarian
[4] = test system: OVCAR-4 ovarian
[5] = test system: SK-OV-3 ovarian
[6] = test system: IGROV1 ovarian
[7] = test system: OVCAR-3 ovarian
[8] = test system: HS 578T breast
[9] = test system: NCI/ADR-RES ovarian
[10] = test system: T-47D breast
[11] = test system: BT-549 breast
[12] = test system: MDA-MB-435 melanoma
[13] = test system: SW-620 colon
[14] = test system: MCF7 breast
[15] = test system: HCT-116 colon
[16] = test system: HCC-2998 colon
[17] = test system: KM12 colon

COc1cc(-c2nnc(-c3c(-c4ccc(F)cc4)nc4ccccn34)o2)cc(OC)c1OC
growth [1]: 71.9% | growth [2]: 46.6% | growth [3]: 95.6% | growth [4]: 69.5% | growth [5]: 76% | growth [6]: 119% | growth [7]: 75.1% | growth [8]: 68.1% | growth [9]: 61.6% | growth [10]: 53.1% | growth [11]: 66.1% | growth [12]: 93.5% | growth [13]: 90% | growth [14]: 73.3% | growth [15]: 34.1% | growth [16]: 105% | growth [17]: 81.7%

O=C(Nc1cccc(-n2cc(-c3ccncc3)c(-c3ccc(O)c(Cl)c3)n2)c1)Nc1ccc(Cl)c(Cl)c1
growth [1]: -30.8% (active) | growth [2]: -24.9% (active) | growth [3]: 31.4% | growth [4]: 13.8% | growth [5]: 19% | growth [6]: -0.387% (active) | growth [7]: -16.5% (active) | growth [8]: -0.243% (active) | growth [9]: 17.9% | growth [10]: -3.41% (active) | growth [11]: 1.9% (active) | growth [12]: -16.7% (active) | growth [13]: 6.85% (active) | growth [14]: -0.812% (active) | growth [15]: 1.72% (active) | growth [16]: 20.5% | growth [17]: 0.41% (active)

Nc1ccccc1NC(=O)CCCCC(=O)Nc1ccc2c(c1)/C(=C/c1ccc[nH]1)C(=O)N2
growth [1]: 56.2% | growth [2]: 78.5% | growth [3]: 96.5% | growth [4]: 52.1% | growth [5]: 72.5% | growth [6]: 59.8% | growth [7]: 65.8% | growth [8]: 52.3% | growth [9]: 107% | growth [10]: 59.6% | growth [11]: 33.9% | growth [12]: 68.8% | growth [13]: 91.3% | growth [14]: 35% | growth [15]: 82.7% | growth [16]: 87.5% | growth [17]: 15.9%

Cc1ccc2oc3nc(C)c(C(=O)NCc4ccccc4)cc3c(=O)c2c1
growth [1]: 86.1% | growth [2]: 92.5% | growth [3]: 86.8% | growth [4]: 85.3% | growth [5]: 116% | growth [6]: 103% | growth [7]: 99.7% | growth [8]: 106% | growth [9]: 63.4% | growth [10]: 63.5% | growth [11]: 95.1% | growth [12]: 65.5% | growth [13]: 77.5% | growth [14]: 45.6% | growth [15]: 60.6% | growth [16]: 35.4% | growth [17]: 28.6%

COc1ccc(Nc2nc3ccc(NC(=O)NC4CCCCC4)cc3[nH]c2=O)cc1
growth [1]: 66.2% | growth [2]: 91.4% | growth [3]: 104% | growth [4]: 113% | growth [5]: 96.1% | growth [6]: 94.1% | growth [7]: 112% | growth [8]: 69.6% | growth [9]: 103% | growth [10]: 92.8% | growth [11]: 87.7% | growth [12]: 105% | growth [13]: 108% | growth [14]: 83% | growth [15]: 102% | growth [16]: 104% | growth [17]: 87.1%

Cc1cccc(NC2=C(C#N)C(=O)NC3(CCCC3)S2)c1
growth [1]: 90% | growth [2]: 100% | growth [3]: 103% | growth [4]: 103% | growth [5]: 103% | growth [6]: 168% | growth [7]: 116% | growth [8]: 103% | growth [9]: 100% | growth [10]: 102% | growth [11]: 102% | growth [12]: 101% | growth [13]: 103% | growth [14]: 89.8% | growth [15]: 105% | growth [16]: 95.8% | growth [17]: 104%

CN(C)CCN1C(=O)c2cccc3c(-c4ccc5ncn(C6CCCCC6)c5c4)ccc(c23)C1=O
growth [1]: 7.51% (active) | growth [2]: 14.7% | growth [3]: 35.8% | growth [4]: 30.8% | growth [5]: 23% | growth [6]: 20.4% | growth [7]: 37.6% | growth [8]: 40.8% | growth [9]: 20.1% | growth [10]: 27.8% | growth [11]: 56.5% | growth [12]: 39.9% | growth [13]: 21.4% | growth [14]: 12.1% | growth [15]: 8.6% (active) | growth [16]: 39.8% | growth [17]: 24.8%

COC(=O)c1c(-c2ccccc2)csc1NC(=O)c1c(-c2ccccc2)noc1C
growth [1]: 27.9% | growth [2]: 25.6% | growth [3]: 63% | growth [4]: 79.9% | growth [5]: 58.6% | growth [6]: 20.6% | growth [7]: 36.7% | growth [8]: 65.9% | growth [9]: 36.8% | growth [10]: 71.8% | growth [11]: 59.2% | growth [12]: 32.7% | growth [13]: 19.4% | growth [14]: 24.6% | growth [15]: 6% (active) | growth [16]: 63.5% | growth [17]: 27.9%
